The full ranking holds about 16,000 sequences; the median of “rpm ratio (pull-down/input)” is about 0.5, and the highest 2% start at about 5.5. Only a selection was taken, and the highest values are over-represented in it overall.
These sequences were tested against T1, MBP-FoxP3dN (Mus musculus, UniProt Q99JB6 188-423) (assay: PD-seq (MBP pull-down with sequencing); 20 mM Tris-HCl pH 7.5, 100 mM NaCl, 1.5 mM MgCl2, 0.4 uM protein, 0.1 uM dsDNA library, 30 min, room temperature, amylose pull-down; high values mean tight binding). Details: protein: recombinant; tags: His6-MBP; chain copies: 2; dsDNA, one strand shown.
T1 sequence: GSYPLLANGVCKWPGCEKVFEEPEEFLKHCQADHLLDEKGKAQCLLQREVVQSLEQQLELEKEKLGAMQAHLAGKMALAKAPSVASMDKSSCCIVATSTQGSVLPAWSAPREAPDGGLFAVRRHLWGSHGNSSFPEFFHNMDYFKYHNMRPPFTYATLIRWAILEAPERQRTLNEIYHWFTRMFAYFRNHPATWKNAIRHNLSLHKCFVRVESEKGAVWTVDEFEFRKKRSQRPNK
Summary of the method: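 Binding is the reads-per-million enrichment of pull-down relative to input, pooled across replicates. For this, 0.4 µM His6-MBP-tagged mouse FoxP3 or FoxP1 fragment lacking the N-terminus, made in E. coli, was incubated with 0.1 µM Klenow-filled double-stranded degenerate DNA library for 30 min at room temperature in Tris pH 7.5 buffer with NaCl and MgCl2. Complexes bound to amylose resin were washed three times before proteinase K released the DNA for PCR barcoding and Illumina sequencing.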
“GATGATTGTTCTCCCAGCTGATGAATTACGCTGTTCGAGTAAACAAATTTTCCTAATCTTTCTGTTCAAGCGCCATCTAC” was tested, and the binding signal was 1.09 RPM ratio (pull-down/input).
“GATGATTGTTCTCCCAGCTGATGAATTTATTTAGTCGAGTAAACAAATTTTCCTAATCTTTCTGTTCAAGCGCCATCTAC” was tested, and the binding signal was 5.5 RPM ratio (pull-down/input).
For “GATGATTGTTCTCCCAGCTGATGAATTGCTAAAATCGAGTAAACAAATTTTCCTAATCTTTCTGTTCAAGCGCCATCTAC”, the binding signal was 0.394 RPM ratio (pull-down/input).
In the case of “GATGATTGTTCTCCCAGCTGATGAATTAAGACGATCGAGTAAACAAATTTTCCTAATCTTTCTGTTCAAGCGCCATCTAC”, the binding signal is reported as 0.207 RPM ratio (pull-down/input).
“GATGATTGTTCTCCCAGCTGATGAATTGTGTTGGTCGAGTAAACAAATTTTCCTAATCTTTCTGTTCAAGCGCCATCTAC” was tested, and the binding signal was 6.68 RPM ratio (pull-down/input).
“GATGATTGTTCTCCCAGCTGATGAATTTGCAGCATCGAGTAAACAAATTTTCCTAATCTTTCTGTTCAAGCGCCATCTAC” was tested, and the binding signal was 1.6 RPM ratio (pull-down/input).
“GATGATTGTTCTCCCAGCTGATGAATTGCATCATTCGAGTAAACAAATTTTCCTAATCTTTCTGTTCAAGCGCCATCTAC” was tested, and the binding signal was 5.15 RPM ratio (pull-down/input).
“GATGATTGTTCTCCCAGCTGATGAATTGCTGAATTCGAGTAAACAAATTTTCCTAATCTTTCTGTTCAAGCGCCATCTAC” was tested, and the binding signal was 0.916 RPM ratio (pull-down/input).
In the case of “GATGATTGTTCTCCCAGCTGATGAATTACGCCTCTCGAGTAAACAAATTTTCCTAATCTTTCTGTTCAAGCGCCATCTAC”, the binding signal is reported as 5.99 RPM ratio (pull-down/input).
With “GATGATTGTTCTCCCAGCTGATGAATTTTGCATGTCGAGTAAACAAATTTTCCTAATCTTTCTGTTCAAGCGCCATCTAC” the binding signal was 6.69 RPM ratio (pull-down/input).
“GATGATTGTTCTCCCAGCTGATGAATTTAAACATTCGAGTAAACAAATTTTCCTAATCTTTCTGTTCAAGCGCCATCTAC” was tested, and the binding signal was 0.704 RPM ratio (pull-down/input).
In the case of “GATGATTGTTCTCCCAGCTGATGAATTTGTCGTGTCGAGTAAACAAATTTTCCTAATCTTTCTGTTCAAGCGCCATCTAC”, the binding signal is reported as 5.6 RPM ratio (pull-down/input).
With “GATGATTGTTCTCCCAGCTGATGAATTGATGACATCGAGTAAACAAATTTTCCTAATCTTTCTGTTCAAGCGCCATCTAC” the binding signal was 1.05 RPM ratio (pull-down/input).
With “GATGATTGTTCTCCCAGCTGATGAATTATATCTGTCGAGTAAACAAATTTTCCTAATCTTTCTGTTCAAGCGCCATCTAC” the binding signal was 0.544 RPM ratio (pull-down/input).
With “GATGATTGTTCTCCCAGCTGATGAATTTGGACTGTCGAGTAAACAAATTTTCCTAATCTTTCTGTTCAAGCGCCATCTAC” the binding signal was 0.82 RPM ratio (pull-down/input).
In the case of “GATGATTGTTCTCCCAGCTGATGAATTCGGCATCTCGAGTAAACAAATTTTCCTAATCTTTCTGTTCAAGCGCCATCTAC”, the binding signal is reported as 7.14 RPM ratio (pull-down/input).
In the case of “GATGATTGTTCTCCCAGCTGATGAATTATACACGTCGAGTAAACAAATTTTCCTAATCTTTCTGTTCAAGCGCCATCTAC”, the binding signal is reported as 0.65 RPM ratio (pull-down/input).
“GATGATTGTTCTCCCAGCTGATGAATTTGCCGATTCGAGTAAACAAATTTTCCTAATCTTTCTGTTCAAGCGCCATCTAC” was tested, and the binding signal was 0.474 RPM ratio (pull-down/input).
In the case of “GATGATTGTTCTCCCAGCTGATGAATTAGTTAGGTCGAGTAAACAAATTTTCCTAATCTTTCTGTTCAAGCGCCATCTAC”, the binding signal is reported as 1.51 RPM ratio (pull-down/input).
For “GATGATTGTTCTCCCAGCTGATGAATTCGCAGCTTCGAGTAAACAAATTTTCCTAATCTTTCTGTTCAAGCGCCATCTAC”, the binding signal was 0.653 RPM ratio (pull-down/input).
“GATGATTGTTCTCCCAGCTGATGAATTCTTGAATTCGAGTAAACAAATTTTCCTAATCTTTCTGTTCAAGCGCCATCTAC” was tested, and the binding signal was 0.493 RPM ratio (pull-down/input).
With “GATGATTGTTCTCCCAGCTGATGAATTTCTATTGTCGAGTAAACAAATTTTCCTAATCTTTCTGTTCAAGCGCCATCTAC” the binding signal was 0.631 RPM ratio (pull-down/input).
“GATGATTGTTCTCCCAGCTGATGAATTGCGCTGATCGAGTAAACAAATTTTCCTAATCTTTCTGTTCAAGCGCCATCTAC” was tested, and the binding signal was 0.898 RPM ratio (pull-down/input).
“GATGATTGTTCTCCCAGCTGATGAATTTTACTCATCGAGTAAACAAATTTTCCTAATCTTTCTGTTCAAGCGCCATCTAC” was tested, and the binding signal was 0.402 RPM ratio (pull-down/input).
With “GATGATTGTTCTCCCAGCTGATGAATTTGCTGTCTCGAGTAAACAAATTTTCCTAATCTTTCTGTTCAAGCGCCATCTAC” the binding signal was 6.16 RPM ratio (pull-down/input).
“GATGATTGTTCTCCCAGCTGATGAATTTGTGCTCTCGAGTAAACAAATTTTCCTAATCTTTCTGTTCAAGCGCCATCTAC” was tested, and the binding signal was 2.89 RPM ratio (pull-down/input).
“GATGATTGTTCTCCCAGCTGATGAATTTGTATATTCGAGTAAACAAATTTTCCTAATCTTTCTGTTCAAGCGCCATCTAC” was tested, and the binding signal was 6.34 RPM ratio (pull-down/input).
For “GATGATTGTTCTCCCAGCTGATGAATTAGTTACATCGAGTAAACAAATTTTCCTAATCTTTCTGTTCAAGCGCCATCTAC”, the binding signal was 0.891 RPM ratio (pull-down/input).
In the case of “GATGATTGTTCTCCCAGCTGATGAATTGATTCTCTCGAGTAAACAAATTTTCCTAATCTTTCTGTTCAAGCGCCATCTAC”, the binding signal is reported as 0.395 RPM ratio (pull-down/input).
With “GATGATTGTTCTCCCAGCTGATGAATTCGCATTTTCGAGTAAACAAATTTTCCTAATCTTTCTGTTCAAGCGCCATCTAC” the binding signal was 4.25 RPM ratio (pull-down/input).
In the case of “GATGATTGTTCTCCCAGCTGATGAATTTTGACGTTCGAGTAAACAAATTTTCCTAATCTTTCTGTTCAAGCGCCATCTAC”, the binding signal is reported as 0.933 RPM ratio (pull-down/input).
“GATGATTGTTCTCCCAGCTGATGAATTAAGACGGTCGAGTAAACAAATTTTCCTAATCTTTCTGTTCAAGCGCCATCTAC” was tested, and the binding signal was 0.236 RPM ratio (pull-down/input).
“GATGATTGTTCTCCCAGCTGATGAATTCTCTTGCTCGAGTAAACAAATTTTCCTAATCTTTCTGTTCAAGCGCCATCTAC” was tested, and the binding signal was 0.273 RPM ratio (pull-down/input).
In the case of “GATGATTGTTCTCCCAGCTGATGAATTTAGTTTCTCGAGTAAACAAATTTTCCTAATCTTTCTGTTCAAGCGCCATCTAC”, the binding signal is reported as 2.13 RPM ratio (pull-down/input).
In the case of “GATGATTGTTCTCCCAGCTGATGAATTTCGTTATTCGAGTAAACAAATTTTCCTAATCTTTCTGTTCAAGCGCCATCTAC”, the binding signal is reported as 2.7 RPM ratio (pull-down/input).

— article PMC12820563, “FoxP3 forms a head-to-head dimer in vivo and stabilizes its multimerization on adjacent microsatellites”
